# Only some compounds are listed: those with a hit (about 7.5% of all), similar ones and a draw of the others.
# Rab9 prom act – qHTS Assay for Rab9 Promoter Activators | Potency, µM (top dose mostly 9.22 µM), for the others: at the highest dose activation, negative = inhibition, hits mostly activators | 320,000 compounds, 2.8% hits | Huh7 Rab9 promoter-luciferase reporter, luminescence, 24 h | AID 485297, 2010; also: % of control where 0% means no effect; nearly all actives have a fitted effect of over 60% in size
#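 Cells were plated at 1500 per well in reduced-serum medium with 10% FBS and left 2 h. Compound in DMSO was then added for 24 h at 37 °C. Reporter signal was read by luminescence after 10 min with luciferase detection reagent.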
# SMN2 splice enh – qHTS Assay for Enhancers of SMN2 Splice Variant Expression. 210,000 compounds, 2.8% hits. HEK293 SMN2-luciferase splicing reporter, luminescence, 30-36 h. Potency, µM (titrated, usually from 46.1 µM), for the others: top-dose activity change, positive = activation, usual class: activators. AID 1458, 2008; also: % of control where 0% means no effect; nearly all actives have a fitted effect of over 55% in size
#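 HEK293 cells carry an SMN2 […]–luciferase reporter in which exon 7 inclusion puts luciferase in frame. Cells were plated 10-12 h before compound addition, then incubated 30-36 h at 37C. ONE-Glo luminescence was read; sodium butyrate at 4.5 mM final served as control.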
# FLuc counter – qHTS profiling assay for firefly luciferase inhibitor/activator using purifed enzyme and Km concentrations of substrates (counterscreen for miR-21 project) | Luciferin 4-monooxygenase (Photinus pyralis), P08659 | purified FLuc, Km substrates, luminescence inhibition | Potency, µM (top dose mostly 57.5 µM), for the others: at the top dose activity change, negative = inhibition, usual class: inhibitors | 360,000 compounds, 6.9% hits | AID 588342, 2011;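 also: plate controls were vehicle for no effect and reference inhibitor for full effect; nearly all actives have a fitted effect of over 55% in size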
# Target sequence (P08659 whole entry, looked up): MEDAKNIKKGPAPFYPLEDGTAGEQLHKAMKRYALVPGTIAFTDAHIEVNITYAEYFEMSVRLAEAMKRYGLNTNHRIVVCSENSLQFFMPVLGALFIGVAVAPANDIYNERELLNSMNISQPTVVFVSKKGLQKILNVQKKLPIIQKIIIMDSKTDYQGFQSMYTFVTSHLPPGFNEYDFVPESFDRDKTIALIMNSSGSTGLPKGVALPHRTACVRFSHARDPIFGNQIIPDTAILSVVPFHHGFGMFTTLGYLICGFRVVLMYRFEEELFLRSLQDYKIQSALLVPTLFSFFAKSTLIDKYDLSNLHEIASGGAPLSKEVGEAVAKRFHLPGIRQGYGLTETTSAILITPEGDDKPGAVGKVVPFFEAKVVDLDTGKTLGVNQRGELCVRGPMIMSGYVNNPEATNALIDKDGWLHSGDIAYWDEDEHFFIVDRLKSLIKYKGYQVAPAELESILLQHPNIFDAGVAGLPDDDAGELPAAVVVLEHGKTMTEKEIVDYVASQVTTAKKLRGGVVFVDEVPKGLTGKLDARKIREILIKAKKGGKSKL
#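 Purified P. pyralis luciferase, 10 nM final, with Km-level 10 uM D-luciferin and 10 uM ATP in 50 mM Tris acetate pH 7.5, 10 mM Mg acetate, 0.01% Tween-20, 0.05% BSA; 6-point qHTS titration about 60 µM downward; luminescence read.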
# NPC1 promoter act – qHTS Assay for NPC1 Promoter Activators; 320,000 compounds, 2.4% hits; AID 485313, 2010; Huh7 NPC1 promoter luciferase reporter, 24 h; Potency, µM (doses to about 9.22 µM), inactives show at the top dose activation, usual class: activators; also: % of control where 0% means no effect; nearly all actives have a fitted effect of over 60% in size
#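 Stable NPC1-promoter luciferase Huh7 line; cpd (DMSO) 24 h, 37 °C, 5% CO2; Amplite luciferase reagent 10 min RT; luminescence readout. qHTS format.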
# KinaseGlo FLuc – Counterscreen for Luciferase (Kinase-Glo TM) Inhibition; Luciferin 4-monooxygenase (Photuris pensylvanica), Q27757; Kinase-Glo luciferase, ATP luminescence, 8 min; Potency, µM (highest dose often 38.3 µM), for inactives: top-dose activity change, negative = inhibition, actives largely listed as inhibitors; 200,000 compounds, 0.28% hits; AID 1379, 2008; also: % is scaled to controls: 0 for no effect and ±100 for the full control effect; nearly all actives have a fitted effect of over 60% in size
#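 Compounds were added to a substrate mix at pH 7.2 (50 mM imidazole, 10 uM ATP, within the enzyme's linear range), followed by Kinase-Glo detection reagent; luminescence was measured after 8 minutes at ambient temperature.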
# ELG1 genotox – qHTS screen for small molecules that induce genotoxicity in human embryonic kidney (HEK293T) cells expressing luciferase-tagged ELG1 | Potency, µM (top dose mostly 46 µM), inactives show top-dose activity change, positive = activation, actives largely listed as activators | 330,000 compounds, 1.3% hits | HEK293T ELG1-luciferase reporter, luminescence, 16 h | AID 504466, 2011; also: % of control where 0% means no effect; nearly all actives have a fitted effect of over 60% in size
#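 Reporter readout depends on ELG1 protein level, which increases with genetic stress. After 16 hr compound exposure at 37 °C, luciferase activity was quantified using ONE-Glo.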
# Starred values were filed as active, the others as inactive; ? = inconclusive; . = not tested or not shown; [ ] = remark or other dose. Calls follow the shape of the dose curve; as a rule, active = well fitted curve in the direction sought with a large enough effect; inconclusive = small, poorly fitted or top-dose-only effect, or another doubt; inactive = no such curve, though single readings can be large; an effect the other way counts as inactive or inconclusive. Potency is read from the fitted curve at half-maximal effect.
SMILES,Rab9 prom act,SMN2 splice enh,FLuc counter,NPC1 promoter act,KinaseGlo FLuc,ELG1 genotox
CN1CCN(C2=C(Cl)C(=O)N(CCc3ccccc3)C2=O)CC1,?,13µM*,?,19%,4%,14%
O=C(Nc1cccc(Cl)c1)Nc1nccs1,?,-9%,19µM*,?,-1%,-1%
Cc1nc2ccc(-c3nc4ccc(N)cc4[nH]3)cc2[nH]1,?,.,4.8µM*,?,-18%,-3%
CCOc1ccc(-n2nnnc2-c2nc3ccccc3s2)cc1,2.5µM*,-55%,2.1µM*,?,-5%,18µM*
O=C(O)c1ccc2c(c1)C(=O)N(c1cccc3ccccc13)C2=O,-7%,.,-9%,1%,.,-2%
CCOC(=O)c1c(C)c(C(=O)NCCOC)c(C)n1CC,-6%,-2%,1%,-2%,-3%,-1%
COc1ccc(CNC(=O)CC23CC4CC(CC(C4)C2)C3)cc1OC,-2%,.,15µM*,-1%,.,0%
O=C(NC1CCCCC1)c1cc(-c2ccco2)on1,1.6µM*,.,6µM*,2.5µM*,.,?
Cc1ccc(-c2cc3nc(-c4ccccc4)cc(N)n3n2)cc1,1.8µM*,7.1µM*,?,?,-4%,?
CCOC(=O)c1noc2nc(C)n(Cc3ccc([N+](=O)[O-])cc3)c(=O)c12,.,.,-2%,.,.,.
S=C(c1ccc(-c2cc(Cl)ccc2Cl)o1)N1CCCCC1,-4%,-36%,17µM*,3%,1%,-3%
O=C(Nc1ccc2c(c1)OCCO2)C(=O)c1c[nH]c2ccccc12,0.1µM*,.,0.19µM*,?,.,?
CCc1cccc(NC(=O)Cn2c(=O)n(Cc3ccccc3)c(=O)c3c(C)c(C(=O)N(C)C)sc32)c1,.,.,-7%,.,.,.
CC(C)(C)Nc1ncnc2c1cnn2-c1ccccc1,0.4µM*,2µM*,1.5µM*,0.35µM*,-1%,1µM*
Cc1ccc(/C(N)=N/OC(=O)c2ccc(F)cc2)cc1,15%,?,4.8µM*,16%,-4%,10µM*
CCOc1ccc2nc(NC(=O)Cn3[nH]c(=O)c4ccccc4c3=O)sc2c1,?,.,15µM*,?,.,?
Fc1ccc(CNc2ncnc3c2cnn3-c2ccccc2)cc1,.,-17%,?,.,-3%,.
COc1cccc(C(=O)NC(=S)Nc2ccc(N(C)C)cc2)c1,3.5µM*,11µM*,12µM*,?,0%,?
CC(C)Nc1nnc(Sc2ccc(Cl)cc2[N+](=O)[O-])s1,1%,-5%,0%,-2%,1%,5%
Cn1c(SCC(=O)NNC(=O)c2ccccc2)nnc1C1CC1,-4%,.,2%,3%,.,0%
Nc1c(C(=O)N2CCCC2)sc2nc(-c3ccccc3)ccc12,1.6µM*,.,4.8µM*,2µM*,.,?
CCOc1ccc(OCc2ccc(C(=O)N3CCCC(C)C3)cc2)cc1 (stereo not drawn),2µM*,10µM*,13µM*,4µM*,-3%,?
COc1cc(-c2nnc(CSc3nnc(N)s3)o2)cc(OC)c1OC,-2%,20%,1%,-2%,1%,7%
Cc1cc2nc(-c3ccc(SCC(=O)NC(C)C)nc3)[nH]c2cc1C,3.2µM*,?,2.1µM*,2.8µM*,?,8%
O=C(CSc1nnc(NC(=O)c2ccccc2F)s1)NCc1ccco1,4µM*,.,8.5µM*,3.5µM*,.,16µM*
SMILES,Rab9 prom act,SMN2 splice enh,FLuc counter,NPC1 promoter act,KinaseGlo FLuc,ELG1 genotox
O=c1cc(COc2ccc(Cl)c(Cl)c2)nc2sccn12,3.2µM*,.,-4%,?,.,13%
CCC(=O)Nc1ccc2ccccc2c1,1%,29%,?,4%,-3%,13%
CC(=O)N1CCC(C(=O)Nc2ccc(S(=O)(=O)N3CCCCC3)cc2)CC1,3%,.,2%,-2%,.,-1%
Oc1cccc(-c2nc3ccccc3s2)c1,?,?,1.7µM*,1%,-18%,1.5µM*
COCCN(C(=O)CSc1nnc(-c2cccs2)n1N)c1c(N)n(Cc2ccccc2)c(=O)[nH]c1=O,1%,.,2%,1%,.,5%
C=C(C)CNC(=S)Nc1cccc(S(=O)(=O)NC2=NCCC2)c1,1%,-9%,-1%,0%,4%,2%
Cc1nc(CNC(=O)c2cc(COc3ccc(F)cc3Cl)on2)cs1,0%,.,27µM*,-1%,.,1%
Cc1ccc(C(=O)NCCN2CCOCC2)cc1,5%,0%,-9%,-2%,1%,6%
CN(C(=O)Cn1cc(C(F)(F)F)cc(Cl)c1=O)C1CCS(=O)(=O)C1 (stereo not drawn),-4%,.,0%,-2%,.,-5%
CCOC(=O)c1ccc2nc(NC(=O)C(C)C)sc2c1,3.5µM*,11µM*,9.5µM*,1.1µM*,-1%,?
N/C(=N\N=C\c1ccc(O)c(O)c1)c1nonc1N,?,.,15µM*,?,.,?
CCCCOc1ccc(C(=O)NC)cc1,1%,-6%,-14%,11%,0%,?
Cc1nc(NC(=O)c2csc3ccccc23)sc1C,1.3µM*,7.9µM*,0.85µM*,?,-1%,?
O=C(CSc1n[nH]c(=O)n1C1CC1)NCc1ccccc1,0%,.,-3%,0%,.,0%
O=C(Nc1ccc2ncccc2c1)c1ccccc1Br,2.8µM*,.,12µM*,?,.,6.5µM*
CC1=NN(c2ccc(C(=O)O)cc2)C(=O)/C1=C\c1ccc(OC(=O)c2cccs2)cc1,1%,8%,24µM*,-6%,0%,-1%
CNC1=CN=C(c2ccccc2)c2cc(Cl)ccc2N1,.,.,.,.,0%[39.9 µM],.
O=c1[nH]c(C2CC2)nc2sc3c(c12)CCCC3,-10%,-3%,-14%,-3%,0%,2%
S=C(NCCSCc1c(Cl)cccc1Cl)Nc1ccccc1,-1%,14%,-12%,-1%,-8%,-10%
COc1ccc(OCC(=O)N(C)Cc2ccccc2)cc1,7%,1%,-1%,-6%,-3%,6%

# Compound activity from PubChem BioAssay.
